Holding throughout (assay): PBM binding z-score (relative to random genomic background probes); higher = stronger binding; sequences stand for … in GC…GCGATTGACAGCGTAGAATGAAGG
Test [1] relates to RARb homodimer (NR concentration 270 nM). Summed up:
(§1)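 On custom Agilent 4×180K arrays, double-stranded probes with 34-nt variable regions carried direct-repeat seeds, single-nucleotide variants, half-site ablations or random human genomic background. Ligand-free nuclear receptor dimers were applied for 1 h, and binding was read with antibodies against each partner (one per run). Binding z-scores come from regression-normalized fluorescence, with the random background probes as reference.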

For test [2], the system named is RARg:RXRa (NR concentration 270 nM, RXRa partner concentration 90 nM). In outline:
as §1

Test [3] relates to RARg homodimer (NR concentration 270 nM). Summed up: as §1
Test [4] deals with RXRa DBDmut IVT, anti-RXR (DBD mutation: RXRa K156A/R161A, NR concentration 90 nM). In outline: as §1
The test system of test [5] is RXRa homodimer (NR concentration 180 nM). Summed up: as §1
In test [6] the test system is THRa:RXRa (NR concentration 90 nM, RXRa partner concentration 90 nM). In outline: as §1
The subject of test [7] is THRa homodimer (NR concentration 90 nM). In outline: as §1
Test [8] relates to VDR homodimer (NR concentration 270 nM). In outline: as §1

In the case of AGTCAAAGTTCGTCTAGGTAACGTAAGATATGCT, the PBM binding z-score in test [1] is 1.35; in test [2], 1.99; in test [3] it was 2.11; in test [4], 3.25; in test [5] it was 1.39; in test [6], 1.97. Besides, the results for the PBM binding z-score in test [7] and in test [8] were 0.129 and 2.49, respectively.

Consider ATCTCTAGGTAAAAGTTCAGAGAATCCCGAGGAT, for which the PBM binding z-score in test [1] came out at 2.16; in test [2], 2.02; in test [3], 1.97; in test [4], 0.853; in test [5] it was 1.87; in test [6], 1.24. The PBM binding z-score in test [7] was -0.00417; in test [8] it was 1.91.

Regarding CGAACTAGGTCAAGAACAGTGAATCTCCGCACGC, the PBM binding z-score in test [1] stood at 2.48; in test [2] it was 3.31; in test [3], 4; in test [4] it was 1.65; in test [5], 2.36; in test [6] it was 2.33. Further, the PBM binding z-score in test [7] amounted to 0.755; in test [8], 0.197.

In the case of ACTATTTGTTGAGACGAGGGCAACCGATAGGTTG, the PBM binding z-score was determined as 1.14 in test [1]; 0.614 in test [2]; 0.897 in test [3]; 0.884 in test [4]; 0.414 in test [5]; 1.21 in test [6]. Further, the PBM binding z-score was 0.711 in test [7] and 1.3 in test [8].

Consider CCGAGTAGGTTATGGGGCATACAGGCAACGGTGA, for which the PBM binding z-score was 0.844 in test [1]; 0.575 in test [2]; 0.725 in test [3]; -0.471 in test [4]; 0.691 in test [5]; 0.28 in test [6]. Further, the values for the PBM binding z-score in test [7] and in test [8] were -0.0646 and 0.0894, respectively.

As to TCATATAGGTAATACAGCTGAAAGTCGGCATCTA, the PBM binding z-score in test [1] is -0.493; in test [2], 0.294; in test [3], 0.383; in test [4] it was 1.69; in test [5], 0.684; in test [6], -0.0502. Moreover, the values for the PBM binding z-score in test [7] and in test [8] were -0.127 and -0.525, respectively.

With TCTTGTAGATGAATAGAGGTTAAGAAAGTGCGCT, the PBM binding z-score in test [1] worked out at 1.19; in test [2] it was 0.961; in test [3], 0.531; in test [4], 1.66; in test [5] it was 1.68; in test [6] it was 1.72. Further, the PBM binding z-score came to 0.0374 in test [7] and 0.264 in test [8].

Take TCTTGTAGATCAAAGGTTAAGATAGCCGAAGCCT: the PBM binding z-score in test [1] was determined as 1.61; in test [2] it was 2.19; in test [3], 1.11; in test [4] it was 0.675; in test [5] it was 3.56; in test [6], 1.38. The PBM binding z-score in test [7] was -0.548; in test [8] it was 0.153.

In the case of TAGCCTAGGTCAGATCGGGCCAGGATACGCTATA, the PBM binding z-score in test [1] is 1.88; in test [2] it was 2.77; in test [3], 3.35; in test [4], -0.775; in test [5] it was 1.45; in test [6] it was 4.2. Besides, the PBM binding z-score was 0.225 in test [7] and -0.433 in test [8].

Regarding CCTTACGGGTCATGAGGTTATAGCACGACGAGCG, the PBM binding z-score in test [1] stood at 3.4; in test [2], 5.79; in test [3], 4.57; in test [4], 1.85; in test [5], 6.48; in test [6], 3.62. For the same sequence, the values for the PBM binding z-score in test [7] and in test [8] were 0.938 and 1.91, respectively.

On to ATCTCTAGGTAAAAGTTTAGTGAATCCCGAGGAT, for which the PBM binding z-score is 0.137 in test [1]; 0.438 in test [2]; 0.614 in test [3]; -0.116 in test [4]; 0.318 in test [5]; 0.379 in test [6]. Besides, the results for the PBM binding z-score in test [7] and in test [8] were 0.343 and 0.554, respectively.

With CTCGAAAGGTCGTGCTCAAGTGAGTATACCAAAC, the PBM binding z-score in test [1] amounted to 2.33; in test [2], 4.27; in test [3] it was 3.66; in test [4] it was 2.31; in test [5], 4.62; in test [6] it was 2.31. For the same sequence, the PBM binding z-score in test [7] is -0.0165; in test [8], 1.15.

As to CTAACTAGGTCATTGACAGGACAGTGAATAGTAA, the PBM binding z-score in test [1] was 2.61; in test [2] it was 4.49; in test [3] it was 4.43; in test [4], 2.41; in test [5] it was 2.33; in test [6], 2.85. Moreover, the PBM binding z-score turned out to be 0.816 in test [7] and 1.14 in test [8].

For the sequence CCTACTGGGCCACGAAAGGTCATAGATTCAGTGA, the PBM binding z-score was 4.58 in test [1]; 4.73 in test [2]; 4.53 in test [3]; -0.0363 in test [4]; 4.95 in test [5]; 3.84 in test [6]. In addition, the PBM binding z-score in test [7] was 0.901; in test [8], 1.31.

Source of the values: the supplement of paper PMC6555819.
